Bioassay records: PubChem, Center for Chemical Genomics, University of Michigan
Dicer processing: inhibitors of Dicer pre-microRNA processing, primary screen, biochemical, cat-ELCCA, chemiluminescence | Endoribonuclease Dicer (Homo sapiens), Q9UPY3 | 47,000 tested, 6% active | cat-ELCCA pre-miR-21 Dicer processing; active compounds read high | z-score at 25 µM; in the data active = z-score above about 3, passing the limit was not always enough;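 also: higher signal means more uncleaved substrate so more Dicer inhibition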
Hits are given with their value; - = inactive. The sample as a whole holds a higher share of hits than the screen did.

SMILES	Dicer processing
O=C(NNc1cc(C(F)(F)F)ccn1)c1cccc(C(F)(F)F)c1	-
O=C(NNc1cc(Cl)ccc1Cl)C1CCCS1 (stereo not drawn)	-
COc1cc2c(cc1OC)C(C)N(C(=O)c1ccc(Cl)cc1Cl)CC2 (stereo not drawn)	-
COc1ccccc1N1C(=O)CC(N2CCN(c3ccc(F)cc3)CC2)C1=O (stereo not drawn)	-
Cc1c(S(=O)(=O)N2CCN(C3c4ccccc4-c4ccccc43)CC2)sc2ccc(Cl)cc12	-
Cn1c2c(c3ccccc31)/C(=N/O)CCC2	3.9
CC1(C)Cc2c(sc3nc(-c4ccccc4)[nH]c(=O)c23)CO1	-
Cn1c2ccccc2c2nnc(SCCCn3c(=O)[nH]c4ccccc43)nc21	-
Clc1ccc(CSc2nsc(SCc3ccc(Cl)cc3)n2)cc1	-
Cc1ccc(Nc2nc(C(F)(F)F)cs2)cc1	-
Cc1cn(COCCO)c(=O)[nH]c1=O	-
Cc1ccc(O)c(C(=O)NNC(=S)Nc2ccc(Cl)cc2)c1	5.4
CS(=O)(=O)c1ccc2sc(NC(=O)c3cc4ccccc4o3)nc2c1	-
O=C(O)c1ccc2ccccc2c1-c1c(C(=O)O)ccc2ccccc12	-
O=c1oc(-c2ccccc2)nc2sc3c(c12)CCCC3	-
CC(C)(C)c1ccc(NC(=O)Oc2ccccc2N2CCCCC2)cc1	-
CC(=O)/C=C(/NCCN/C(=C/C(C)=O)c1ccccc1)c1ccccc1	-
COc1ccccc1C(C[N+](=O)[O-])c1c(N)n(C)c(=O)n(C)c1=O (stereo not drawn)	-
Nc1cccc(-c2nnc(-c3cccc(N)c3)o2)c1	-
O=C1CC(/C=C/c2ccccc2)Cc2nc(N3CCN(c4ccccn4)CC3)ncc21 (stereo not drawn)	-
Cc1nc(N=Nc2ccc(C(=O)O)cc2)c(COP(=O)(O)O)c(C=O)c1O	-
Cc1ccc(S(=O)(=O)Oc2cc(C)ccc2C)cc1	-
COc1ccccc1CN1CCN(Cc2c[nH]c3ccccc23)CC1	-
Cc1cccc(NC(c2ccccc2)c2ccc3ccc(C)nc3c2O)n1 (stereo not drawn)	-
COc1cccc(C2=NN3C(C2)c2cc(Br)ccc2OC3c2cccnc2)c1 (stereo not drawn)	7.2
SMILES	Dicer processing
CCCCc1ccc(-c2c3oc(N)c(C(=O)OCC)c3cc3oc(N)c(C(=O)OCC)c23)cc1	-
CC(C)(C)NC(=O)NC(=O)c1ccc(Oc2ccc(C(F)(F)F)cc2[N+](=O)[O-])cc1	3.8
Cc1ccc(-c2csc(Nc3ccc(S(N)(=O)=O)cc3)n2)cc1	7.1
CCOC(=O)c1cccc(C(=O)Oc2ccccc2)n1	6.2
O=C(Nc1cc2ccccc2s1)NC1CCN(Cc2ccccc2)CC1	-
O=C(COc1ccc(Cl)cc1)Nc1c[nH]c(=O)[nH]c1=O	4.1
C=C1SC(Nc2ccccc2OC)=NC1(C)C	-
O=C1CCC(=O)N1c1cccc(-c2nc3ccccc3c(=O)o2)c1	-
Cc1onc(-c2ccccc2)c1C(=O)OCC(=O)c1ccc(Br)cc1	-
O=C1c2oc3ccccc3c(=O)c2C(c2cccc(Oc3ccccc3)c2)N1c1ccccn1 (stereo not drawn)	4.26
COc1ccc(-c2cc(C(F)(F)F)nc(SCCC(=O)N3CCCC3)n2)cc1	3.3
O=C(O)c1ncc(C(F)(F)F)cc1Cl	-
CCOC(=O)C1=C(C)NC2=C(C(=O)CC(c3ccccc3)C2)C1c1cccc(O)c1 (stereo not drawn)	-
CCCS(=O)(=O)N1CCN(C(=O)c2ccco2)CC1	-
COc1cccc(-c2coc3cc4oc(=O)c5ccccc5c4cc23)c1	-
Cc1ccccc1-c1nc2sc3c(c2c(=O)o1)CCC3	-
Cc1oc(S(=O)(=O)N2CCCCC2)cc1C(=O)Nc1ccccc1	-
Cn1c(=O)c2c(nc(NCc3ccco3)n2C)n(C)c1=O	-
Fc1ccc(Cn2c3ccccc3c3nn4cnnc4nc32)cc1	-
COc1ccc(C(O)(c2ccccc2)c2ccccc2)cc1	-
Cc1nc(N)sc1-c1csc(Nc2ccc(Br)cc2)n1	-
COc1ccc2[nH]c(C(=O)Nc3ccc(Br)c(C)n3)cc2c1	-
CN(C)c1ccc(CNc2nc3ccccc3n2C)cc1	-
Cn1c(-c2ccc(Cl)cc2)cnc1NCc1ccc(F)cc1	-
CC(C)c1ccc(CNc2nc3ccccc3n2CCN2CCOCC2)cc1	4.8
SMILES	Dicer processing
CCN(CC)CCCC(C)Nc1nc(C)nc2ccccc12 (stereo not drawn)	4.3
CSc1nnc2c(n1)OC(c1ccc(C)cc1)Nc1ccccc1-2 (stereo not drawn)	-
Cc1ccccc1NS(=O)(=O)c1cccc2c(N(C)C)cccc12	-
CCCOc1ccccc1C1C(C(=O)OC(C)C)=C(C)Nc2nnnn21 (stereo not drawn)	-
Oc1cc2c(cc1C(c1ccc(C(F)(F)F)cc1)N1CCOCC1)OCO2 (stereo not drawn)	6.47
Fc1cccc(Cl)c1CSC1=NCCN1	-
CSc1nnc2c(n1)OC(C)Nc1ccccc1-2 (stereo not drawn)	-
COc1ccccc1CNc1ncc(-c2cccc(Br)c2)n1C	-
CC(C)(C)c1ccc2c(c1)CN(c1ccc(C(=O)O)cc1)CO2	3.9
Cc1cc(Nc2cccc(O)c2)c2cccc(C)c2n1	-
CC(C)C(N)C(O)(c1ccccc1)c1ccccc1 (stereo not drawn)	3.85
N#Cc1nn(-c2cccc(C(F)(F)F)c2)c(=O)[nH]c1=O	-
O=C1NS(=O)(=O)c2ccc(Cl)cc2Sc2ccccc21	-
COc1cccc(C2C3=C(CC(C)(C)CC3=O)NC3=C2C(=O)c2ccccc23)c1 (stereo not drawn)	-
N/C(=N\N=C\c1ccccc1)N/N=C/c1ccccc1	-
COc1ccc(N2C(=O)C3ON(c4ccccc4)C(c4cc(Br)ccc4O)C3C2=O)cc1 (stereo not drawn)	-
CCOCCCNC(=O)Cn1cnc2c1c(=O)n(C)c(=O)n2C	-
COC(=O)c1sccc1N/N=C(\C#N)S(C)(=O)=O	-
Cc1nn(-c2ccccc2)nc1CNS(=O)(=O)CS(C)(=O)=O	-
CC(C)(C)n1nc(-c2ccc(Cl)cc2)c(C#N)c1N	-
Cc1ccc2ccc(C(Nc3ccccn3)c3ccc(F)cc3)c(O)c2n1 (stereo not drawn)	-
CCOC(=O)CSc1nc(NC)c2c3c(sc2n1)CCCC3	3.17
CCOC(=O)c1c(Cl)cc(C)cc1N1CCCC1	-
COc1ccc2c(c1)c(=O)oc1cc3occ(-c4ccc(C)cc4)c3cc12	-
O=C1c2oc3ccc(F)cc3c(=O)c2C(c2ccc(O)cc2)N1CCCN1CCOCC1 (stereo not drawn)	-
O=C1C(Oc2ccccc2)C(c2ccc3c(c2)OCO3)N1CCc1ccc(F)cc1 (stereo not drawn)	-
